26 molecules from PubChem BioAssay (Tox21) can be followed below.

A short description of assay [1]: qHTS assay to identify small molecule antagonists of the estrogen related receptor (ERR) signaling pathway from Tox21 library - cell viability counter screen (AID 1224834). Further: nearly all actives have a fitted effect of over 30% in size. Further: potency means the concentration at half of the fitted maximal effect. In outline: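 Counter screen run in ERR cells (2,000 cells/well): cells pre-incubated 6 h, then treated with compounds for 17.5 h at 37 C. Fluorescence was read 30 min after CellTiter-Fluor addition.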

Assay [2] concerns the target Luciferin 4-monooxygenase (Photinus pyralis) (UniProt P08659). As to the kind of experiment: qHTS assay to identify small molecule inhibitors of firefly luciferase (AID 1224835). Further: nearly all actives have a fitted effect of over 25% in size. Further: potency means the concentration at half of the fitted maximal effect. In outline: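 Biochemical qHTS: compounds run as interplate titrations against purified firefly enzyme, with D-luciferin and ATP each at its KM concentration. Light output recorded by CCD imaging.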

Assay [3] can be described thus: qHTS assay to identify small molecule agonists of the constitutive androstane receptor (CAR) signaling pathway - cell viability counter screen (AID 1224836). Further: nearly all actives have a fitted effect of over 45% in size. Further: potency means the concentration at half of the fitted maximal effect. In short, it runs like this:
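Multiplexed viability check: HepG2-CYP2B6-hCAR cells, 15-point compound dosing, 0.75 uM PK11195 final, 23 h at 37 C, CellTiter-Fluor fluorescence.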
Background: qHTS replaces the single test concentration by a dilution series.

Assay [4] in a line: qHTS assay to identify small molecule antagonists of the constitutive androstane receptor (CAR) signaling pathway - cell viability counter screen (AID 1224837). Further: nearly all actives have a fitted effect of over 45% in size. Further: potency means the concentration at half of the fitted maximal effect. In outline: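 CITCO at 50 nM final was added alongside compounds (15 concentrations) to double-stable hCAR/CYP2B6-2.2kb HepG2 cells. Following 23 hr at 37 C, cell viability was quantified by CellTiter-Fluor fluorescence intensity.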

Assay [5] concerns the target Nuclear receptor subfamily 1 group I member 3 (Homo sapiens) (UniProt Q14994). Nature of the assay: qHTS assay to identify small molecule antagonists of the constitutive androstane receptor (CAR) signaling pathway (AID 1224838). Further: nearly all actives have a fitted effect of over 40% in size. Further: potency means the concentration at half of the fitted maximal effect. In outline: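 Inhibition of CITCO-driven (50 nM final) CYP2B6 reporter expression is measured in HepG2 cells stably carrying hCAR. Fifteen compound concentrations are applied for 24 h at 37 C, followed by luciferase luminescence.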

For assay [6] the target is unchanged. Nature of the assay: qHTS assay to identify small molecule agonists of the constitutive androstane receptor (CAR) signaling pathway (AID 1224839). Further: nearly all actives have a fitted effect of over 15% in size. Further: potency means the concentration at half of the fitted maximal effect. In outline:
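Using human hepatoma HepG2 cells engineered with hCAR and a CYP2B6-2.2kb reporter, 15-concentration compound series were incubated 24 h alongside PK11195 at 0.75 uM final, with luminescence quantified afterwards.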

A short description of assay [7]: qHTS assay to identify small molecule antagonists of the estrogen related receptor signaling pathway with the pleiotropic PPARgamma coactivator (PGC) from Tox21 10K library - cell viability counter screen (AID 1224840; active means well fitted cell-killing curve with a large enough effect in the repeat runs, not every such curve was filed as active; further: nearly all actives have a fitted effect of over 40% in size; further: potency means the concentration at half of the fitted maximal effect). In outline:
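Readout: fluorescence intensity from CellTiter-Fluor after 30 min at 37 C/5% CO2. Preceded by 17.5 h treatment of PGC/ERR cells with DMSO-dissolved compounds, added 6 h post-seeding.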

The nature of assay [8]: qHTS assay to identify small molecule agonists of the estrogen related receptor signaling pathway with the pleiotropic PPARgamma coactivator (PGC) (AID 1224823). In short, it runs like this: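 In this quantitative high-throughput screen, an 18 h, 37 C treatment of PGC/ERR cells with compounds in DMSO preceded a One-Glo luminescence read taken after 30 min at room temperature.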

Assay [9] can be described thus: qHTS assay to identify small molecule antagonists of the estrogen related receptor signaling pathway with the pleiotropic PPARgamma coactivator (PGC) from Tox21 10K library (AID 1224841; call rule not given here; further: actives are mostly falling curves and most rising ones were filed inactive; nearly all actives have a fitted effect of over 50% in size; further: potency means the concentration at half of the fitted maximal effect). In short, it runs like this:
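One-Glo luminescence, measured after half an hour at room temperature, quantified reporter output of PGC/ERR cells. These had been plated at 2,000 per well, incubated 6 h, dosed with compounds in DMSO, then kept 18 h at 37 C.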

A short description of assay [10]: qHTS assay to identify small molecule agonists of the estrogen related receptor signaling pathway with the pleiotropic PPARgamma coactivator (PGC) from Tox21 10K library (AID 1224842). Further: nearly all actives have a fitted effect of over 15% in size. Further: potency means the concentration at half of the fitted maximal effect. In outline: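 PGC/ERR reporter cell line, 2,000 cells per well, incubated 6 h at 37 C before 23 nL compound in DMSO was added. After 18 h at 37 C, One-Glo luminescence read following 30 min at room temperature.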

Results filed as inconclusive are left out. Activity calls are given as the source filed them. Unless noted, the call rests on the fitted dose curve; in most records, active means well fitted curve in the direction sought with a large enough effect in the repeat runs; inconclusive means weak or mixed curves; inactive means no such curve, though single readings can be large; an effect the other way counts as inactive or inconclusive.

Chain of Nuclear receptor subfamily 1 group I member 3 (Homo sapiens) (Q14994 whole entry, looked up): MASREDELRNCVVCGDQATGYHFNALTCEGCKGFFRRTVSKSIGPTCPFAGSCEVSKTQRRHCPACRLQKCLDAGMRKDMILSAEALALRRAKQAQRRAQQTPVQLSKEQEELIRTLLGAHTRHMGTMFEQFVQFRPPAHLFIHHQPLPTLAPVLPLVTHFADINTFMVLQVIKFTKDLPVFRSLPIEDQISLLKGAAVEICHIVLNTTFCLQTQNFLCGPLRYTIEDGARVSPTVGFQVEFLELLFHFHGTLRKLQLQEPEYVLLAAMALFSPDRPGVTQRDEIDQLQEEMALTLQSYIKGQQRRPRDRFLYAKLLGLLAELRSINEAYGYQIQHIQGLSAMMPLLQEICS
Chain of Luciferin 4-monooxygenase (Photinus pyralis) (P08659 whole entry, looked up): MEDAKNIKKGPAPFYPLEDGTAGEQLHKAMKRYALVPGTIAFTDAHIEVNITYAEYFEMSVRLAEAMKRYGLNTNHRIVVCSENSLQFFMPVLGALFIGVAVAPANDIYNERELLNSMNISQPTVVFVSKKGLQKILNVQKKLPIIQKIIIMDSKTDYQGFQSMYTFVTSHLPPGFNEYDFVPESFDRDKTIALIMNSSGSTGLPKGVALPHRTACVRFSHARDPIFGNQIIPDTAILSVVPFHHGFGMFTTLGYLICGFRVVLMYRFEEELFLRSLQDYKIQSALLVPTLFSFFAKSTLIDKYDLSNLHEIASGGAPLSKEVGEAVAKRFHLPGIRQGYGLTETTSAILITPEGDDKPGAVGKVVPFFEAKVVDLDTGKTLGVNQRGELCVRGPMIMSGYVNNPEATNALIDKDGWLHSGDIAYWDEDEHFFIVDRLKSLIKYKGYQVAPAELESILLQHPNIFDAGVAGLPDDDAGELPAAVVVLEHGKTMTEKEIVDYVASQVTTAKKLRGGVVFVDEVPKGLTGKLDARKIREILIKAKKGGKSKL

Regarding `CCCCC(CC)COP(=O)(O)O` (stereo not drawn), the Potency result in [1], in assay [2], in assay [3], in [4], in [5] and in assay [6] was “inactive” in each case. Further, in assay [7], the Potency result is “inactive”.

As to `Cc1cc(C)cc(N)c1`, the Potency entry in assay [1], in assay [2], in assay [3], in assay [4], in assay [5] and in assay [6] was “inactive” each time. Besides, the Potency result in [7] was “inactive”.

Turning to `O=C(Cn1ccnc1[N+](=O)[O-])NCCO`, the Potency result in assay [1], in [2], in [3], in assay [4], in [5] and in [6] was “inactive” each time. Also, in assay [7], the Potency result is “inactive”.

For the molecule `C=CCc1ccccc1OCC(O)CNC(C)C` (stereo not drawn), the Potency entry in assay [1], in assay [2], in assay [3], in assay [4], in assay [5] and in [6] was “inactive” throughout.

On to `Cc1cc2c(OCC(CNC(C)(C)C)OC(=O)c3ccccc3)cccc2[nH]1` (stereo not drawn), for which the Potency result in assay [1], in assay [2], in [3], in [4] and in assay [5] was “inactive” each time.

On to `OCCOCC#CCOCCO`, for which the Potency entry in [1], in assay [2], in assay [3], in assay [4], in assay [5] and in assay [6] was “inactive” each time.

`CNC(=O)c1cnn(-c2nc(N)c3ncn([C@@H]4O[C@H](CO)[C@@H](O)[C@H]4O)c3n2)c1`: the Potency result in [1], in assay [2], in [3], in assay [4], in [5] and in assay [6] was “inactive” in each case.

Take `C=C(C)C(=O)OCCCCCCCCCCCCC`: the Potency result in [1], in assay [2], in [3], in assay [4], in [5] and in assay [6] was “inactive” throughout. Moreover, in [7], the Potency result was “inactive”.

For `CCOC(=O)C1=C(C)NC(C)=C(C(=O)OC)C1c1cccc(Cl)c1Cl` (stereo not drawn), in [8], the result was inactive. Also, the Potency result in [1], in [2], in [3], in assay [4], in assay [5] and in assay [6] was “inactive” in each case. Moreover, the Potency entry in [7], in [9] and in assay [10] was “inactive” in each case.

In the case of `O=c1cc(-c2ccccc2)oc2ccc3ccccc3c12`, the Potency result in assay [1], in assay [3], in assay [4], in [5], in assay [7] and in assay [9] was “inactive” throughout. Also, the Potency in assay [2] was 35.6 nM (active); in assay [6] it was 4860 nM (active); in [10], 243 nM (active).

For the molecule `CCOC(=O)c1ccc(OCCN2C[C@H](O)[C@@H](O)[C@H](O)[C@H]2CO)cc1`, the Potency entry in assay [1], in [2], in assay [3], in [4], in assay [5] and in [6] was “inactive” throughout. Moreover, the Potency result in assay [7] is “inactive”.

As to `Nc1cccc2c1CN(C1CCC(=O)NC1=O)C2=O` (stereo not drawn), the Potency entry in assay [1], in assay [2], in assay [3], in [4], in assay [5] and in assay [6] was “inactive” throughout. For the same molecule, in [7], the Potency result was “inactive”.

With `C=COCC(C)C`, the Potency result in [1], in assay [2], in assay [3], in [4], in [5] and in [6] was “inactive” in each case. In addition, the Potency result in assay [7], in assay [9] and in [10] was “inactive” throughout.

For `c1ccc(C[n+]2cccc3ccccc32)cc1`, the Potency result in [1], in [2], in assay [3], in assay [4], in assay [5] and in assay [6] was “inactive” each time. Further, the Potency result in [7] and in assay [10] was “inactive” each time. Moreover, the Potency in assay [9] is 24300 nM (active).

For the molecule `Cc1ccc(C(C)(C)O)cc1`, the Potency entry in assay [1], in assay [2], in assay [3], in [4], in assay [5] and in assay [6] was “inactive” in each case. Moreover, the Potency result in assay [7] is “inactive”.

`C[C@@]12CCC[C@H]1[C@@H]1CC[C@H]3C[C@@H](O)CC[C@]3(C)[C@H]1CC2`: the Potency entry in assay [1], in assay [2], in assay [3], in assay [4], in [5] and in [6] was “inactive” in each case. The Potency result in assay [7], in assay [9] and in assay [10] was “inactive” in each case.

Consider `Cc1ccc(OC(=O)c2ccccc2O)cc1`, for which the Potency result in assay [1], in assay [3], in assay [4], in [5], in assay [6] and in assay [9] was “inactive” each time. For the same molecule, the Potency in [2] was 6330 nM (active).

As to `COc1ccc(OC(=O)N(CC(=O)O)Cc2ccc(OCCc3nc(-c4ccccc4)oc3C)cc2)cc1`, the Potency result in [1], in assay [2], in assay [3], in [4], in [5] and in assay [6] was “inactive” in each case. In addition, the Potency result in assay [7], in assay [9] and in assay [10] was “inactive” each time.

As to `CC1(C)[C@H](C(=O)O)N2C(=O)C[C@H]2S1(=O)=O`, the Potency entry in assay [1], in [2], in assay [3], in assay [4], in assay [5] and in assay [6] was “inactive” throughout. Also, the Potency result in assay [7], in assay [9] and in assay [10] was “inactive” each time.

Regarding `O=C(O)c1ccc(OCCCOc2ccc(C(=O)O)cc2)cc1`, the Potency entry in assay [1], in assay [2], in assay [3], in assay [4], in [5] and in assay [6] was “inactive” throughout. The Potency result in assay [7], in assay [9] and in assay [10] was “inactive” in each case.

Take `COC(=O)c1nc(Cl)c(Cl)nc1N`: the Potency in assay [1] is 11900 nM (active); in assay [4], 29800 nM (active); in assay [5] it was 2980 nM (active); in assay [7], 1680 nM (active). The Potency entry in assay [2], in assay [3], in assay [6] and in [10] was “inactive” throughout.

`CC(C)C[C@H](NC(=O)[C@H](CCc1ccccc1)NC(=O)CN1CCOCC1)C(=O)N[C@@H](Cc1ccccc1)C(=O)N[C@@H](CC(C)C)C(=O)[C@@]1(C)CO1`: the Potency in assay [1] was 133 nM (active); in [3] it was 376 nM (active); in assay [4], 422 nM (active); in assay [5], 119 nM (active); in [7], 3350 nM (active); in assay [9], 84.1 nM (active). In addition, the Potency result in assay [2], in assay [6] and in assay [10] was “inactive” in each case.

Regarding `N#[N+]c1ccc2c(S(=O)(=O)[O-])cccc2c1O`, the Potency entry in assay [1], in [3], in assay [4], in [5], in assay [6] and in assay [7] was “inactive” each time. Moreover, the Potency entry in [9] and in [10] was “inactive” throughout. For the same molecule, in assay [2], the Potency is 44800 nM (active).

For the molecule `CCC(C)(C)OC`, the Potency entry in assay [1], in [2], in [3], in assay [4], in assay [5] and in assay [6] was “inactive” in each case. The Potency result in assay [7], in [9] and in assay [10] was “inactive” in each case.

Regarding `C=C1c2cccc(O)c2C(O)=C2C(=O)[C@]3(O)C(O)=C(C(N)=O)C(=O)[C@@H](N(C)C)[C@@H]3[C@@H](O)[C@H]12`, the Potency result in assay [1], in assay [2], in [3], in assay [4], in assay [5] and in [6] was “inactive” in each case. Moreover, the Potency result in [7], in assay [9] and in assay [10] was “inactive” each time.

Turning to `CCCCN(CCN(CCCC)C(=O)N1CCOCC1)C(=O)N1CCOCC1`, the Potency entry in [1], in assay [2], in assay [3], in [4], in assay [5] and in assay [6] was “inactive” in each case. For the same molecule, the Potency result in [7] is “inactive”.
